Most compounds without a hit are left out; they make up all but 4.6% or so of the library.
HIF-2a block: HIF-2a inhibition. AID 624352. hit rate 0.72% among 360,000. 786-0 RCC cells HIF-2a reporter, luciferase luminescence, overnight. inhibition, % at 18.8 µM;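 active means inhibition of the luminescence signal of 40% or more relative to plate controls, in a single-dose primary screen at 18.75 µM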
Peg3 promoter: Peg3 promoter activity inhibition | HeLa PEG-Prom luciferase reporter, luminescence, overnight | inhibition, % at 20 µM | hit rate 1.7% among 360,000 | AID 588405;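 active means inhibition of at least 50% at 20 µM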
CF NFkB block: blocks PAF-induced NF-kB reporter in cystic fibrosis cells. inhibition, % at 5 µM. hit rate 0.86% among 360,000. KKLEB NF-kB-GFP reporter, GFP fluorescence overnight;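 active means at least 50% inhibition at 5 µM, scaled per plate between neutral and stimulator controls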;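 further: PAF is a Pseudomonas aeruginosa culture filtrate used as stimulus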
KKLEB cytotox: counter-screen for CF NF-kB inhibitors: cytotoxicity; KKLEB CF airway cells viability, ATPlite luminescence, overnight; hits give low values; cells stimulated with P. aeruginosa culture filtrate; activity change (cytotoxicity), % at 5 µM; hit rate 0.36% among 360,000; AID 602141;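 active means corrected activity change at or below -50% at 5 µM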
Mdm2 MdmX PPI: disrupts the human Mdm2-MdmX interaction; O15151+Q00987; SaOS-2 split-luciferase Mdm2/MdmX complementation, luminescence; inhibition, % at 8 µM; hit rate 3% among 330,000; AID 485346;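 active means inhibition of at least 50% at 8 µM in the primary screen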
Target sequence (O15151 whole entry, looked up): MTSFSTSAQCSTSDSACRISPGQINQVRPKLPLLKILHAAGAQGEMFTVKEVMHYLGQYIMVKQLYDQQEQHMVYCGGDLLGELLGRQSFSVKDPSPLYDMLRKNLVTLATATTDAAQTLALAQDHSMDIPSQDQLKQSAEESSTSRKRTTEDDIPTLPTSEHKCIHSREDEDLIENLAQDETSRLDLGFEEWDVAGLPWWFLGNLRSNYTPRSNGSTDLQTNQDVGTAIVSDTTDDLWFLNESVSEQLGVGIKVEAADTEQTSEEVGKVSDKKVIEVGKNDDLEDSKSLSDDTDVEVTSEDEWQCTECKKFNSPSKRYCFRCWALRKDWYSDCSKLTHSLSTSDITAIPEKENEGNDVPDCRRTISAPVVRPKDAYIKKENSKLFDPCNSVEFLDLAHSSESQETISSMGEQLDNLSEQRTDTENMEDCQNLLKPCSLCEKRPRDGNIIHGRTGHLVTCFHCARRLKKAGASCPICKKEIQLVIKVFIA
Target sequence (Q00987 whole entry, looked up): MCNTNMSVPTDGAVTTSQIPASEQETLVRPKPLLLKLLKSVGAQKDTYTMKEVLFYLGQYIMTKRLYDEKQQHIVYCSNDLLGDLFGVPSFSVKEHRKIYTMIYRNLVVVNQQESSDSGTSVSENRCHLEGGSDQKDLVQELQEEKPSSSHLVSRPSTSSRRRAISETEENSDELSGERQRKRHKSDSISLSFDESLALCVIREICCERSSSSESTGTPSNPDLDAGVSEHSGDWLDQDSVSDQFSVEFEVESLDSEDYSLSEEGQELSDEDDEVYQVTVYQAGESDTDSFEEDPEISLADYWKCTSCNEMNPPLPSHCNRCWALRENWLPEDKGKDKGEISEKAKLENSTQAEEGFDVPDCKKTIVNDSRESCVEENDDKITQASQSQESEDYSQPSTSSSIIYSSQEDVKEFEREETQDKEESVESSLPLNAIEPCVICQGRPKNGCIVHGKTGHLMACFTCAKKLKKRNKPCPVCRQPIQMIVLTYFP
ABHD5 PLIN5 PPI: inhibitors of human ABHD5-perilipin-5 interaction; Q00G26+Q8WTS1; Split G. princeps luciferase complementation, luminescence, 4 h; inhibition, % at 4 µM; hit rate 0.78% among 360,000;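 active means inhibition above the mean inhibition across every tested compound plus 3 SD, cut at about 22% in these data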
Hits are given with their value; 0 = inactive; - = no result shown.

SMILES	HIF-2a block	Peg3 promoter	CF NFkB block	KKLEB cytotox	Mdm2 MdmX PPI	ABHD5 PLIN5 PPI
O=C1C(Cl)=C(Nc2ccc3cn[nH]c3c2)C(=O)c2ccccc21	95	97	94	-92	-	29
NC(N)=Nc1ccc(C=C2C=Cc3ccccc32)cc1	0	104	0	0	-	0
CC(C)c1ccc(C2CC(=O)c3cnc(N4CCc5ccccc5C4)nc3C2)cc1 (stereo not drawn)	0	0	0	0	0	0
Cc1sc2nc(C3CC3)nc(SCC(=O)N3CCc4ccccc4C3)c2c1C	0	0	0	0	0	0
CCn1c(=N)n(CC(=O)c2cccc([N+](=O)[O-])c2)c2ccccc21	0	0	0	0	0	0
COC(=O)c1sc(-c2ccccc2)cc1NC(=O)c1cc(OC)cc(OC)c1	0	0	0	0	0	0
[N-]=[N+]=NC1C[C@H](n2ccc(=O)[nH]c2=O)O[C@@H]1CO (stereo partly drawn)	0	0	0	-61	0	0
O=C(COC(=O)Cc1cccs1)NCc1ccc(F)cc1	0	0	0	0	0	0
CC(C)c1ccc(S(=O)(=O)/N=C2/C=C(Sc3ncn[nH]3)C(=O)c3ccccc32)cc1	49.1	63.7	83.7	0	-	0
COc1ccc(N2C(=O)CC(Sc3nnnn3-c3ccc(F)cc3)C2=O)cc1 (stereo not drawn)	0	114	0	0	0	52
COc1ccc(NC(=S)/N=C(\N)Nc2nc(C)c3ccc(C)cc3n2)cc1	0	53	0	0	0	0
COc1cccc(C2CC(=O)Nc3cc4c(cc32)CCC4)c1 (stereo not drawn)	0	0	0	0	0	0
COc1ccc(C(=O)N2[C@@H](C(C)C)COc3cc(Br)ccc3S2(=O)=O)cc1	0	55	0	0	-	0
CCOC(=O)c1c(NC(=O)CSc2nc3ccc(OC)cc3[nH]2)sc2c1CC(C)(C)NC2(C)C	0	90.6	0	0	0	0
Cc1c(CCC(=O)N2CCC(C(=O)O)CC2)c(=O)oc2cc3oc4c(c3cc12)CCCC4	58	0	0	0	0	0
C/C(=N\NC(=O)COc1ccc(C(C)(C)C)cc1)c1cc2ccccc2o1	0	0	0	-58	0	0
O=C1C(=O)c2c(ccc3ccccc23)-c2ccccc21	0	102	74	-84	-	0
O=C1ON=C(c2ccccc2)/C1=C/c1ccc(O)c(O)c1	41.1	0	0	0	0	0
c1ccc(-c2cn3nc(-c4ccccc4)sc3n2)cc1	0	0	0	-60	0	0
O=C(COc1coc(CN2CCc3ccccc32)cc1=O)Nc1ccccc1	0	0	0	0	0	0
CC1CCCN(C(=O)c2cn(-c3ccccc3)nc2-c2cccnc2)C1 (stereo not drawn)	0	0	0	0	0	0
Cc1cc(C(O)c2ncc(-c3ccccc3)[nH]2)ccc1F (stereo not drawn)	0	0	0	0	-	0
NC(=O)C1CC(=O)N(CCc2ccc(F)cc2)C1 (stereo not drawn)	0	0	0	0	0	0
CCCCN1Cc2c(nc3cc(-c4ccco4)[nH]n3c2=O)C1=O	0	0	0	0	0	0
COC(=O)C(C#N)C(=C1C(=O)CC(C)(C)CC1=O)c1ccc(O)cc1 (stereo not drawn)	0	0	0	-50	0	0
SMILES	HIF-2a block	Peg3 promoter	CF NFkB block	KKLEB cytotox	Mdm2 MdmX PPI	ABHD5 PLIN5 PPI
CCOc1ccc(NC(=O)c2ccccc2OCC(=O)c2ccc(C)cc2)cc1	0	0	0	-53.0	0	0
O=C1c2cc([N+](=O)[O-])ccc2-c2cc(Br)c(N=C(NO)C(F)(F)F)cc21	0	97	0	0	-	0
Cc1ccc2nc(C(Cl)(Cl)Cl)nc(N/N=C/c3ccncc3)c2c1	0	0	0	0	0	0
CCCN1C(=O)c2ccccc2NC1c1ccc(O)c(OCC)c1 (stereo not drawn)	0	0	0	0	0	0
O=C1C2CCC(C2)C1CN1CCOCC1 (stereo not drawn)	0	0	0	0	-	0
CCCn1c(=N)n(CC(=O)c2ccc([N+](=O)[O-])cc2)c2ccccc21	0	60	0	0	0	0
C[C@@H]1CCCCO[C@@H](CN(C)C(=O)c2ccncc2)[C@@H](C)CN([C@H](C)CO)C(=O)c2cc(NC(=O)Cc3ccccc3)ccc2O1	0	0	0	0	-	0
CCN1C(=NCC2CC2)N[C@@H](c2cccc(C(F)(F)F)c2)C(C(=O)OC)=C1C	0	0	0	0	0	0
CN1C(=O)CC(c2ccco2)Sc2ccccc21 (stereo not drawn)	0	0	0	0	0	0
CC1CCN(S(=O)(=O)c2ccc(C(=O)Nc3ccccc3-c3nc4ccccc4[nH]3)cc2)CC1	0	0	0	0	0	0
CCn1cc(CN2CCCC(C(=O)Nc3cccc(-n4cccn4)c3)C2)cn1 (stereo not drawn)	0	0	0	0	-	0
N/C(=N\OC(=O)c1cccc2ccccc12)c1ccccn1	0	83	0	0	0	0
CC(C)(C)n1nnnc1C(c1cccs1)N1CCN(c2ccccc2)CC1 (stereo not drawn)	0	0	0	0	0	0
COc1ccc(S(=O)(=O)N2CCOCC2)cc1NC(=O)c1ccc(SC)cc1OC	0	0	0	0	-	0
NS(=O)(=O)c1ccc(CCNC(=O)CCCCCn2c(=S)[nH]c3ccc(Br)cc3c2=O)cc1	0	62	0	0	0	0
Cc1ccc(/C=C2\SC(=S)N(CCCC(=O)Nc3cc(C)on3)C2=O)cc1	68.9	0	0	0	0	0
O=C(c1cc(Cl)ccc1O)N1CCN(S(=O)(=O)Cc2ccccc2)CC1	0	0	0	0	0	0
CSc1ccc(OC2(C)CCN(Cc3cc4ccccc4o3)C2)cc1 (stereo not drawn)	0	0	0	0	-	0
O=C(O)CCCCCCCCc1cn(CCc2c[nH]c3ccccc23)nn1	0	0	0	0	0	0
COc1cc(-c2cnc3c(NC=O)cc(-c4ccccc4Cl)cn23)cc(OC)c1OC	0	0	0	0	-	0
C=CCn1c(SCc2ccc(C(=O)Nc3nccs3)cc2)nnc1-c1ccc(C)c(Cl)c1	0	51.9	0	0	0	0
Cc1[nH]c2ccccc2c1C(=O)CSc1nc2ncc(Cl)cc2[nH]1	0	115	0	0	0	0
ClCCn1c(CCl)nc2ccc(Cl)cc21	0	0	0	0	-	0
OC(c1cc(-c2cccc(Cl)c2)nc2ccccc12)C1CCCCN1 (stereo not drawn)	0	104	0	0	-	0
CCCNC(=O)C1(C)CCCN(C(=O)c2ccccc2OC(F)(F)F)C1 (stereo not drawn)	0	0	0	0	-	0
CCn1c(Oc2ccccc2)nc2c1c(=O)n(C)c(=O)n2C	0	0	0	0	0	0

Assay outcomes (PubChem BioAssay)
